The record followed here is PubChem BioAssay AID2685 (National Center for Advancing Translational Sciences (NCATS), 2010).

Among all 320,000 compounds or so, about 2,100 (0.66%) were called active. Not shown: some 53% with an inconclusive outcome. The call rests on the fitted dose curve; in most records, active means well fitted inhibition curve with a large enough effect in the signal ratio, with a control signal flat (not every such curve was filed as active); inconclusive means small, poorly fitted or top-dose-only effect, or effect the other way, or a change in a side signal; inactive means flat fitted curve, though single readings scatter; the % refers to the signal ratio. The list comes from a sample in which actives are over-represented; it also holds similar structures and randomly drawn compounds.
Potency means the concentration at half of the fitted maximal effect.

This test is described as follows: qHTS Assay for Lipid Storage Modulators in Drosophila S3 Cells.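 On cell number change: cells counted by Cell Tracker Red CMTPX staining in the red channel.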 On lipid storage change, negative = inhibition: on the % scale 0 is the no-effect control and ±100 the full control effect. The note with it: BODIPY lipid droplet fluorescence, 18-24 h, cells fed with added oleic acid; cell number change: measured here: cell count max response; series mostly up to 46.1 µM; lipid storage change, negative = inhibition: at the top concentration. The method, boiled down: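 Drosophila S3 cells loaded with oleic acid (400 uM, as added) and compounds at several concentrations; lipid droplets imaged by 488-nm laser-scanning cytometry, 500–530 nm intensity and object ratio to cell channel. Percent activity normalized to 20 uM Triacsin C.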
Background: In qHTS, concentration-response curves come from the screen itself.
In the case of `CC(C)=CC(=O)O[C@@H]1Cc2cc3ccc(=O)oc3cc2OC1(C)C`, the “lipid storage change, negative = inhibition” value is 13.2% (inactive) and the cell number change is -1.68%.

As to `Cc1cc(C)cc(NC(=O)c2cc3c(=O)n4ccccc4nc3s2)c1`, the Potency was 6.51 µM (active) and the cell number change stood at -3.42%.

As to `CCC(C)[C@H](NC(=O)NCc1cccc(OC)c1)C(=O)O` (stereo partly specified), the Potency was 6.51 µM (active) and the cell number change is 1.61%. The like results for `CC(=O)N1N=C(c2ccc(NS(=O)(=O)c3ccccc3)cc2)CC1c1ccco1` (stereo unspecified) were, in that order, 9.2 µM (active) and -11.6%.

With `Cc1ccc(CNC(=O)COc2cccc3c2OC(C)(C)C3)cc1`, the Potency was 10.3 µM (active). In the case of `COc1ccc(-c2nnnn2C)cc1S(=O)(=O)NCc1ccccc1`, the molecule was called inactive and the cell number change was -12.1%. On to `COc1ccc(Cn2nc(C)cc2C)cc1OC`, for which the “lipid storage change, negative = inhibition” value is 29.5% (inactive). As to `CCOc1ncccc1C(=O)N(CC)CC(=O)Nc1ccc(NC(C)=O)cc1`, the “lipid storage change, negative = inhibition” value was 8.07% (inactive) and the cell number change came out at 4.04%. For the molecule `CS(=O)(=O)N(C(=O)NC(=O)NC12CC3CC(CC(C3)C1)C2)C1CCCCC1`, the “lipid storage change, negative = inhibition” value was 2.98% (inactive) and the cell number change was determined as 9.2%. Consider `CN(CC(=O)Nc1ccc(Cl)cc1)C(=O)c1cc(-c2cccs2)nn1-c1ccccc1`, for which the “lipid storage change, negative = inhibition” value is 16.7% (inactive) and the cell number change came out at 15.7%. As for `CCCn1c(C)cc(C(=O)COc2ccc(C)nc2[N+](=O)[O-])c1C`, the “lipid storage change, negative = inhibition” value is 5.96% (inactive) and the cell number change was 5.33%. Regarding `COc1ccc(S(=O)(=O)N2CCCCC2)cc1NCC(=O)Nc1ccc(C)cc1`, the “lipid storage change, negative = inhibition” value is 11.5% (inactive) and the cell number change is -1.26%.

Consider `COc1ccc(S(=O)(=O)NCC2CCCO2)cc1NC(=O)c1ccccc1F` (stereo unspecified), for which the Potency is 25.9 µM (active) and the cell number change is -5.13%. Consider `CCCN(C(=O)C1=COCCO1)c1c(N)n(Cc2ccccc2)c(=O)[nH]c1=O`, for which the cell number change is -8.42% and the lipid storage change, negative = inhibition is 5.43% [at 0.0737 µM] (inactive).

`O=S(=O)(NCC(c1ccco1)N1CCN(c2ccccc2)CC1)c1ccc(F)cc1` (stereo unspecified): the “lipid storage change, negative = inhibition” value is 8.16% (inactive) and the cell number change turned out to be 9.35%. For `COc1ccc(C(=O)/C=C/c2ccccc2)c(OC)c1`, the “lipid storage change, negative = inhibition” value was -0.419% (inactive) and the cell number change is 16.5%. Consider `Cc1nn(Cc2ccc(Cl)cc2)c(C)c1NC(=O)CCCn1nc([N+](=O)[O-])c(Cl)c1C`, for which the “lipid storage change, negative = inhibition” value is -11.9% (inactive) and the cell number change was -11.8%. The like results for `Cc1ccc(NC(=O)CN2C(=O)NC(Cc3ccccc3)C2=O)cc1` (stereo unspecified) were, in that order, 14.8% (inactive) and 2.72%. `CCOC(=O)N1CCN(C(=O)COc2ccc(S(=O)(=O)NC(C)C)cc2)CC1`: the “lipid storage change, negative = inhibition” value is 5.97% (inactive) and the cell number change came out at -5.69%. Take `COc1ccc(C(=O)CSc2ccc3nnc(-c4cccnc4)n3n2)cc1`: the “lipid storage change, negative = inhibition” value is -5.62% (inactive) and the cell number change was determined as -3.07%.

As to `COc1ccc(-c2cc(C(=O)NN)[nH]n2)cc1OC`, the molecule was classed as inactive and the cell number change was 0.0556%. As to `O=C(Cn1cnc2c(cnn2-c2ccccc2)c1=O)N1CCOCC1`, the molecule was classed as inactive. `CCN(CC)S(=O)(=O)c1cc(OC)c(Cl)cc1OC`: the “lipid storage change, negative = inhibition” value is 21.7% (inactive) and the cell number change stood at 14.5%. Turning to `O=C(c1ccccn1)N1CCN(c2ccc(C(F)(F)F)cn2)CC1`, the “lipid storage change, negative = inhibition” value is 1.09% (inactive) and the cell number change was -1.5%. The like results for `CCn1cc(SCC(=O)NCC2CCCO2)c2ccccc21` (stereo unspecified) were, in that order, -5.87% (inactive) and -11.7%.

In the case of `O=C(N/N=C/c1cccc([N+](=O)[O-])c1)c1ccc2c(c1)OCCO2`, the “lipid storage change, negative = inhibition” value was -0.131% (inactive) and the cell number change was 23.7%. On to `COc1ccc(NC(=O)C2CCCN(S(=O)(=O)c3cccnc3)C2)c(OC)c1` (stereo unspecified), for which the “lipid storage change, negative = inhibition” value is -0.456% (inactive) and the cell number change was found to be 12.4%. For the molecule `CCCCCN=CC1=C(O)CC(c2ccccc2)CC1=O` (stereo unspecified), the “lipid storage change, negative = inhibition” value is -7.93% (inactive) and the cell number change is -15.5%. The like results for `Cc1c2cnn(CC(=O)NCc3ccccn3)c(=O)c2c(C)n1Cc1ccccc1` were, in that order, 6.37% (inactive) and -4.61%. Consider `O=c1oc(-c2cccs2)nc2sc3c(c12)CCCCC3`, for which the “lipid storage change, negative = inhibition” value was -9.97% (inactive) and the cell number change was 7.26%. `Cc1cc(NS(=O)(=O)c2ccc(NC(=O)CCCC(=O)O)cc2)nc(C)n1`: the “lipid storage change, negative = inhibition” value is -13.2% (inactive) and the cell number change is -5.64%.

As to `Cc1ccc(S(=O)(=O)N/N=c2\oc3ccccc3cc2C(=O)Nc2cccc(C)c2)cc1`, the “lipid storage change, negative = inhibition” value was 19.4% (inactive) and the cell number change was -24.3%. The like results for `N/C(=N/O)c1nc(N2CCCC2)nc(N2CCCC2)n1` were, in that order, 11.2% (inactive) and 6.44%. `Cc1ccc2nc(SCC(=O)Nc3ccc(Br)cc3)nc(=O)n2c1`: the “lipid storage change, negative = inhibition” value was -21.1% (inactive) and the cell number change came to -15.9%.

`O=C(CCc1nnc2n(Cc3ccc(Cl)cc3)c(=O)c3ccccc3n12)N1CCN(c2ccccn2)CC1`: the molecule was called inactive and the cell number change was found to be -18.3%.

As for `N#CCOc1ccccc1/C=C/c1nc2ccccc2c(=O)[nH]1`, the Potency was 0.82 µM (active) and the cell number change is 5.41%.

Take `Cc1c(OC(C)C(=O)N[C@H](C(=O)O)c2ccccc2)ccc2c3c(c(=O)oc12)CCCC3` (stereo partly specified): the “lipid storage change, negative = inhibition” value is -14.4% (inactive) and the cell number change stood at -8.43%. With `CCCN1C(=O)S/C(=C\c2ccc(N3CCOCC3)cc2C)C1=O`, the “lipid storage change, negative = inhibition” value is -5.29% (inactive) and the cell number change is -13.4%. The like results for `COCCn1nnnc1SCC(=O)N1CCCCC1` were, in that order, 0.19% (inactive) and 6.22%. Turning to `CCn1c(CSc2nc(C)cs2)nc2cc(S(=O)(=O)N(C)C)ccc21`, the outcome was inactive and the cell number change is -5.93%. As for `O=C(NCCCN1CCCCC1)C1CCCN(c2ncnc3c2nc2n3CCCCC2)C1` (stereo unspecified), the Potency was 29.1 µM (active) and the cell number change was -4.96%.

`O=C(Cc1ccc(Br)cc1)Nc1cccc(S(=O)(=O)N2CCOCC2)c1`: the “lipid storage change, negative = inhibition” value is 2.72% (inactive) and the cell number change came to -12.5%. In the case of `Cc1cccn2c(=O)c3cc(C(N)=S)c(=N)n(CCCN4CCOCC4)c3nc12`, the “lipid storage change, negative = inhibition” value is 11% (inactive). For `CC(=O)NCc1cc(-c2ccc(Cl)cc2)no1`, the cell number change was determined as -2.06% and the lipid storage change, negative = inhibition was 0.337% [at 9.22 µM] (inactive). For the molecule `O=C(NCCN1CCCCC1)Nc1cccc(F)c1`, the “lipid storage change, negative = inhibition” value was 15.7% (inactive) and the cell number change was -5.7%. Take `Clc1cccc(NCc2nnc(SCc3ccccc3)o2)c1`: the “lipid storage change, negative = inhibition” value was 9.23% (inactive) and the cell number change is -10.7%. As for `CC(=O)Oc1ccc(C(=O)Nc2ccc(S(=O)(=O)N3CCOCC3)cc2)cc1`, the call was inactive and the cell number change was determined as -28%. Turning to `O=C(Sc1cccc2cccnc12)c1ccccc1Br`, the Potency was 7.31 µM (active) and the cell number change stood at 4.44%. For `COc1ccc(-c2c(=O)n(OCc3nc4ccccc4[nH]3)c3ccccc3[n+]2[O-])cc1`, the “lipid storage change, negative = inhibition” value was 6.71% (inactive) and the cell number change amounted to 2.91%. Turning to `CCOC(=O)C(NC(=O)c1ccc(F)cc1)(Nc1sc2c(c1C(N)=O)CCC2)C(F)(F)F` (stereo unspecified), the “lipid storage change, negative = inhibition” value is 7.93% (inactive) and the cell number change came to -0.472%. As for `Cc1ccc(C(NC(=O)C2CCCCC2)c2c(O)ccc3ccccc23)cc1` (stereo unspecified), the Potency is 13 µM (active) and the cell number change was -26.6%. In the case of `O=C(COC(=O)c1ccc(OC(F)F)cc1)NCCNC(=O)COC(=O)c1ccc(OC(F)F)cc1`, the “lipid storage change, negative = inhibition” value is 1.33% (inactive) and the cell number change turned out to be -4.4%.

With `O=C(C1=C(O)C(=O)N(CC2CCCO2)C1c1ccccc1Cl)c1ccco1` (stereo unspecified), the Potency is 6.51 µM (active) and the cell number change was determined as -3.95%. As for `CC(/C=C/c1ccccc1)=N/NC(=O)c1cnccn1`, the “lipid storage change, negative = inhibition” value was 8.89% (inactive) and the cell number change is 9.37%. Consider `Cc1cc(Cl)ccc1NC(=S)NCc1ccco1`, for which the “lipid storage change, negative = inhibition” value was -3.05% (inactive) and the cell number change is -9.3%.
